In PubChem BioAssay:
Active and inactive are the calls of the source. How the calls were made is not given here. Where a SMILES comes first, the peptide text is derived from it. The star is where a group is joined. Boc = CC(C)(C)OC(=O)*; OBn = c1ccc(CO*)cc1

Legend:
[1] = test system: Botulinum neurotoxin type F light chain protease (Clostridium botulinum); assay: Clostridium botulinum type F light chain protease inhibitors, microsphere substrate cleavage, validation (AID 588459); settings: multiplex microsphere protease substrate cleavage assay, flow cytometry; at 10 µM; hits give high values
[2] = target: Botulinum neurotoxin type A (Clostridium botulinum) (UniProt P0DPI0); assay: BoNT/A light chain protease inhibitors, biochemical, multiplex microsphere flow cytometry, validation set (AID 588460); settings: at 10 µM, hits give high values
Chain of Botulinum neurotoxin type A (Clostridium botulinum) (P0DPI0 whole entry, looked up): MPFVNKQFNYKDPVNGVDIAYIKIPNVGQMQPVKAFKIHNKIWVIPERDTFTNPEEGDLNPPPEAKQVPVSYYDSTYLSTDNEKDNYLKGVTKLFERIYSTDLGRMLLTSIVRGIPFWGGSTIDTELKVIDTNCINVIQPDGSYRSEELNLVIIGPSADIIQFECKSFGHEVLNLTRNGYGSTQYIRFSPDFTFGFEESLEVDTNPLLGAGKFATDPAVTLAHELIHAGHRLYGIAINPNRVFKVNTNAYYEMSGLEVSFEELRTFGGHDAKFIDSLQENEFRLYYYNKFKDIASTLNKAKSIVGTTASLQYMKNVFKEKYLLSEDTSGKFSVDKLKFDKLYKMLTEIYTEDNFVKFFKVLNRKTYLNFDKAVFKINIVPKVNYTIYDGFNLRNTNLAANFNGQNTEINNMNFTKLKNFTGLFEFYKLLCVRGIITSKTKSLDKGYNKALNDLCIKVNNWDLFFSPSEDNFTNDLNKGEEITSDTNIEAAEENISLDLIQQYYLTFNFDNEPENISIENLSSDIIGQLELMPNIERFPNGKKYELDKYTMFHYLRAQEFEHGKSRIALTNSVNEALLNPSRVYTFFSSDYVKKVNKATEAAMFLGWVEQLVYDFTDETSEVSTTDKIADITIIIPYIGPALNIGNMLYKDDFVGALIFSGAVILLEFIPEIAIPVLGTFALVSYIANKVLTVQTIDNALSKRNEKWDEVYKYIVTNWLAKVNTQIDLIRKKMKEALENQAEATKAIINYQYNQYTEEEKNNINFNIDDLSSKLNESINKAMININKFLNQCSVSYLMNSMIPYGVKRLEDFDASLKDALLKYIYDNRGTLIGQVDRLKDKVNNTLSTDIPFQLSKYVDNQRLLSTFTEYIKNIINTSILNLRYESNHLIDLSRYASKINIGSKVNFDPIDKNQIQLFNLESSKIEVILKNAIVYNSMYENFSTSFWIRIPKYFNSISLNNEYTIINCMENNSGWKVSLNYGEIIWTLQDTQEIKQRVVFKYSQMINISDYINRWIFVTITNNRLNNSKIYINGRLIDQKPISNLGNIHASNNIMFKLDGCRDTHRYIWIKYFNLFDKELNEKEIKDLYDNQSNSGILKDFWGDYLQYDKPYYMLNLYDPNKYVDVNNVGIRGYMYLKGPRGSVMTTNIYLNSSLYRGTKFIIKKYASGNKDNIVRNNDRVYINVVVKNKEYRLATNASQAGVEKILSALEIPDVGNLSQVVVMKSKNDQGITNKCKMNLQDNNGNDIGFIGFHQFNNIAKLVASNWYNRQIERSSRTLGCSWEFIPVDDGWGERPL

[3] = target: Lethal factor (Bacillus anthracis) (UniProt P15917); assay: Bacillus anthracis lethal factor inhibition, microsphere flow cytometry protease assay, validation at 10 µM (AID 588461); settings: multiplex microsphere protease cleavage assay, hits give high values
Chain of Lethal factor (Bacillus anthracis) (P15917 whole entry, looked up): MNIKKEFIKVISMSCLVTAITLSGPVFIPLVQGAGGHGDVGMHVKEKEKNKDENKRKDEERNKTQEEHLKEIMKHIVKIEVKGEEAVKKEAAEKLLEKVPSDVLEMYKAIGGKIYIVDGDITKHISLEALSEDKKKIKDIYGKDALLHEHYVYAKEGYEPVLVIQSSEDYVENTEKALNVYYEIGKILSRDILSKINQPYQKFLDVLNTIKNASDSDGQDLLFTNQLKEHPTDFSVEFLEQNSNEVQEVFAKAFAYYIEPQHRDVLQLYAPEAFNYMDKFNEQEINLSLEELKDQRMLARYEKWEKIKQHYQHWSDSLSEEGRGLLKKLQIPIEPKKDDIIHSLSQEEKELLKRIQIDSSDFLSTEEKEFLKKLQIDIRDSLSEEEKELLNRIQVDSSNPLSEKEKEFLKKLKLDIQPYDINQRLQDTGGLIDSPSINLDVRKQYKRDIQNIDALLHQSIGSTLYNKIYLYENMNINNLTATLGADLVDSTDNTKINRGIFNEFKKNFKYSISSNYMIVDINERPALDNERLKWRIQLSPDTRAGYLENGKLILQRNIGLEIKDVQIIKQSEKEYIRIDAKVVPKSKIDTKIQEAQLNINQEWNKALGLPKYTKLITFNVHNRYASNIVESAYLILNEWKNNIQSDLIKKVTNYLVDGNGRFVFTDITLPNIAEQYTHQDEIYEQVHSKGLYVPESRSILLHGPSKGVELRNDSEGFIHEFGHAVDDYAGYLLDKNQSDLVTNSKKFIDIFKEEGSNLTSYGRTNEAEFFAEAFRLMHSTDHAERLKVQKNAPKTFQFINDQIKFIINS

Measured: inhibition

C[C@]12CC[C@@H]3c4cc(O)c(O)cc4CC[C@H]3[C@@H]1CC[C@@H]2O
inactive: [1] -1% | [2] 1% | [3] -0.8%

Nc1ccc(N)c(C(=O)O)c1
inactive: [1] -6.1% | [2] -14% | [3] -7.2%

Cc1ccc(C(=O)O)cc1NC(=O)c1cccs1
inactive: [1] -1.2% | [2] 0% | [3] 2%

O=C1CCCN1CCCn1cnc2c([nH]c3ccc(F)cc32)c1=O
inactive: [1] 0% | [2] -0.3% | [3] 2.3%

CCN1CCN(C(=S)c2ccc(OC)cc2)CC1
inactive: [1] 2.2% | [2] -0.9% | [3] 11.9%

CC1(C)[C@@H](O)CC[C@]2(C)[C@H]3C(=O)C=C4[C@@H]5C[C@@](C)(C(=O)O)CC[C@]5(C)CC[C@@]4(C)[C@]3(C)CC[C@@H]12
inactive: [1] 4.4% | [2] -1.5% | [3] -0.5%

NCCCC(N)(C(=O)O)C(F)F (stereo not given)
inactive: [1] -3% | [2] 0.5% | [3] -2.1%

Cc1ccc(-c2nnc(-c3ccc4c(c3)OCO4)o2)cc1
inactive: [1] -1% | [2] -0.1% | [3] -8%

COc1ccc(/C=C(/C#N)c2cccnc2)cc1OC
inactive: [1] -0.3% | [2] 1% | [3] -7.4%

C[C@@H]1CCC[C@H](C)N1NC(=O)c1ccc(Cl)c(S(N)(=O)=O)c1
inactive: [1] 1.2% | [2] -1.2% | [3] -0.8%

CCOC(=O)C(=O)N1CCN(c2ccccc2OC)CC1
inactive: [1] 1.5% | [2] -1.1% | [3] -4.9%

CC(=O)OCC(=O)[C@H]1CC[C@H]2[C@@H]3CC=C4C[C@@H](O)CC[C@]4(C)[C@H]3CC[C@]12C
inactive: [1] -1.9% | [2] -1.3% | [3] -7.4%

COC(=O)CN1C(=S)N(c2ccc(F)cc2)C(=O)C1CC(=O)Nc1ccccc1 (stereo not given)
inactive: [1] -5.7% | [2] -2% | [3] -5.6%

O=c1c(-c2ccc3c(c2)OCCO3)coc2cc(OC3OC(CO)C(O)C(O)C3O)ccc12 (stereo not given)
inactive: [1] 0.2% | [2] 0.1% | [3] 6.4%

O=C(c1ccc(Cl)cc1)C1CCCN(C(=O)/C=C/c2ccccn2)C1 (stereo not given)
inactive: [1] 2.6% | [2] -0.7% | [3] 6%

O=C(N1CCCC1)C12CC3CC(C1)CC(C(=O)N1CCCC1)(C3)C2
inactive: [1] -1.6% | [2] -2.5% | [3] -8%

CC(C)COC(=O)C1C(=O)CC(C)(O)C(C(=O)OCC(C)C)C1c1cccnc1 (stereo not given)
inactive: [1] 2.5% | [2] 0.6% | [3] 3.5%

Cn1cc(C2N3CC4(C)CN2CC(C)(C3)C4=O)c2ccccc21 (stereo not given)
inactive: [1] 1% | [2] 1.7% | [3] -10.2%

COc1ccc2oc(=O)c(-c3nc(C)cs3)cc2c1
inactive: [1] 2.9% | [2] 1.9% | [3] -0.1%

COc1cc2c(cc1OC)-c1nnc(C)n1C(C)(C)C2
inactive: [1] 0.7% | [2] 0.2% | [3] -2.5%

COCc1cc(=O)[nH]c(/N=C(\N)Nc2ccc(Oc3ccccc3)cc2)n1
inactive: [1] 3.4% | [2] 0.1% | [3] 5.6%

Cc1nc(N)sc1C(=O)N/N=C/c1ccco1
inactive: [1] -4.3% | [2] 0.1% | [3] 0.8%

C[C@]12CCC(=O)C=C1[C@H](O)C[C@@H]1[C@@H]2[C@@H](O)C[C@@]2(C)[C@H]1CC[C@]2(O)C(=O)CO
inactive: [1] -0.1% | [2] -0.3% | [3] 4.2%

Cc1ccc2[nH]c3c(=O)n(CCc4cnc[nH]4)cnc3c2c1
inactive: [1] -6.6% | [2] -0.7% | [3] -10.5%

COC(=O)c1sccc1NC(=O)Nc1ccccc1F
inactive: [1] -1.2% | [2] -1.3% | [3] 1.2%

C=C(C)C(=O)Nc1ccc(NC(C)C)cc1
inactive: [1] 0.4% | [2] -0.8% | [3] 5.7%

COc1ccc(OC(C)C(=O)Nc2ccc([N+](=O)[O-])cc2)cc1 (stereo not given)
inactive: [1] 4% | [2] 1.9% | [3] -0.5%

CC12CCC(C(=O)N3CCc4ccccc43)(CC1=O)C2(C)C (stereo not given)
inactive: [1] 0.6% | [2] -0.7% | [3] -0.2%

Cc1oc(/C=N/NC(=O)CC2(C)OCCO2)cc1Br
inactive: [1] 3.9% | [2] 0.6% | [3] 3.2%

COc1cc([C@@H]2c3cc4c(cc3[C@H](O)[C@H]3COC(=O)[C@H]23)OCO4)cc(OC)c1OC
inactive: [1] 1.4% | [2] 0% | [3] -2.8%

CCCCC[C@H](O)/C=C/C1=C(CCCCCCC(=O)O)C(=O)CC1
inactive: [1] -0.6% | [2] -0.5% | [3] 2.4%

COc1c2occc2c(OC)c2c(=O)cc(C(F)(F)C(F)(F)F)oc12
inactive: [1] 2.3% | [2] 0.5% | [3] 0.4%

COc1ccc(C(=O)COc2ccc(F)cc2)c(O)c1
inactive: [1] 1% | [2] -1.3% | [3] -9.8%

CC(C)CC(NC(=O)C(NC(=O)OC(C)(C)C)C(C)C)C(=O)NC(CCC(=O)OCc1ccccc1)C(N)=O (stereo not drawn) (Boc-Val-Leu-Glu(OBn)-NH2; configuration not given here)
inactive: [1] 2.1% | [2] -1.3% | [3] -0.4%

CC(=O)[C@@]1(O)CC[C@H]2[C@@H]3CCC4=CC(=O)CC[C@]4(C)[C@H]3CC[C@@]21C
inactive: [1] 11.2% | [2] 0.4% | [3] -5.7%

COc1ccc(CCN(C)CC(=O)Nc2cc(C)nc3ccccc23)cc1OC
inactive: [1] 0.4% | [2] 0.9% | [3] -1.4%

COC(=O)c1cc(C(=O)NCCC(C)C)cc([N+](=O)[O-])c1
inactive: [1] -5.3% | [2] -2.3% | [3] 2.1%

O=C(NCc1ccccc1Cl)NC(=O)c1ccccc1
inactive: [1] -1.4% | [2] 0.8% | [3] 6.8%

O=S(=O)(NCCCCCNS(=O)(=O)c1ccccc1)c1ccccc1
inactive: [1] 0.4% | [2] -0.1% | [3] -0.7%

CCOc1cc(C)cc2oc(=O)cc(-c3ccccc3)c12
inactive: [1] -2.2% | [2] -0.6% | [3] -4.4%

COc1c2occc2c(OC)c2c(=O)cc(C)oc12
inactive: [1] -0.3% | [2] -1.1% | [3] 4.5%

O=C1NCC2=C1C(c1ccccc1)Nc1ccccc1N2 (stereo not given)
inactive: [1] 2.4% | [2] 0.1% | [3] -4.9%

CCCCCCCCCC(=O)OCC(O)CO (stereo not given)
inactive: [1] -3.5% | [2] -2% | [3] -4.5%

O=C1N=c2ccccc2=C1c1[nH]c(=S)[nH]c1O
inactive: [1] 3.3% | [2] -0.7% | [3] 7%

O=C(O)C1Sc2[nH]c(=O)sc2C2c3ccc(O)cc3OC(=O)C12 (stereo not given)
inactive: [1] -6.1% | [2] -1% | [3] -16.5%

COc1ccc(C(CC(=O)N2CCOCC2)C(C)C)cc1 (stereo not given)
inactive: [1] -4.7% | [2] -1.9% | [3] -8.6%

CC(C)CC(NC(=O)CNC(=O)C1O[C@@H]2OC(C)(C)O[C@@H]2[C@H]2OC(C)(C)O[C@@H]12)C(=O)O (stereo not given in full)
inactive: [1] 2.8% | [2] -2% | [3] 2.8%

CN(C)C(=O)C12CCC(C)(c3nc4ccccc4nc31)C2(C)C (stereo not given)
inactive: [1] -1.3% | [2] -1.5% | [3] 1.8%

CCOC(=O)C1C(=O)OC(C)(C)C1C(C)C(=O)c1ccc(C)cc1 (stereo not given)
inactive: [1] 4.4% | [2] 0.5% | [3] 4.6%

CC(=O)N1CC2(C)CN(C(C)=O)CC(C)(C1)C2
inactive: [1] -2.3% | [2] -1.6% | [3] 7.3%

O=C(O)C(O)c1ccccc1 (stereo not given)
inactive: [1] 1.5% | [2] -1.4% | [3] 1.3%

Cc1ccc(CN2CCN(Cc3cn[nH]c3C3CCCCC3)CC2CCO)cc1 (stereo not given)
inactive: [1] -1.3% | [2] -0.4% | [3] -2.1%

Cc1[nH]c2ccccc2c1/C=C/c1nc2ccccc2c(=O)n1CCO
inactive: [1] 0% | [2] -0.4% | [3] 0.2%

OCCN(CCO)c1nc(N2CCCCC2)c2nc(N(CCO)CCO)nc(N3CCCCC3)c2n1
inactive: [1] 4.8% | [2] 0.9% | [3] 8.5%

Cc1[nH]c2ccccc2c1C(=O)CN1CCCC1
inactive: [1] 0.8% | [2] 0.2% | [3] -1.1%

O=C(Oc1ccc2c3c(c(=O)oc2c1)CCCC3)c1ccco1
inactive: [1] -0.9% | [2] -1.1% | [3] -3.9%

COc1ccc(CC(=O)N2CC3(C)CC2CC(C)(C)C3)cc1OC (stereo not given)
inactive: [1] -2.6% | [2] -1.4% | [3] -0.4%

NC(=O)[C@@H]1[C@@H]2C(=O)N(c3ccc(F)cc3)C(=O)[C@@H]2[C@H]2C=Cc3ccccc3N21
inactive: [1] 0.9% | [2] 1.5% | [3] -5.6%

O=c1ccn([C@@H]2O[C@H](CO)[C@@H](O)[C@H]2O)c(=O)[nH]1
inactive: [1] 0.8% | [2] -0.2% | [3] 1.9%

CC(=O)O[C@H]1C(=O)[C@@]2(C)[C@H]([C@H](OC(=O)c3ccccc3)[C@]3(O)C[C@H](OC(=O)[C@H](O)C(NC(=O)c4ccccc4)c4ccccc4)C(C)=C1C3(C)C)[C@]1(OC(C)=O)CO[C@@H]1C[C@@H]2O (stereo not given in full)
inactive: [1] 1.1% | [2] -0.8% | [3] 4.6%
